# A number with no mark means an inactive call. The source made the active and inactive calls. Cut-off read from the data, not from the text of the source: active = remaining activity below about 50%; inactive = the rest.
# Target: Phospholipase D2 (Homo sapiens) (UniProt O14939)
# Assay: PLD2 inhibitors in cells, cell-based, HEK293, single concentration (AID 602143);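 note: tested at 200 nM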
# Settings: HEK293 cellular PLD2 activity, percent of control; active compounds read low
# Chain of Phospholipase D2 (Homo sapiens) (O14939 whole entry, looked up): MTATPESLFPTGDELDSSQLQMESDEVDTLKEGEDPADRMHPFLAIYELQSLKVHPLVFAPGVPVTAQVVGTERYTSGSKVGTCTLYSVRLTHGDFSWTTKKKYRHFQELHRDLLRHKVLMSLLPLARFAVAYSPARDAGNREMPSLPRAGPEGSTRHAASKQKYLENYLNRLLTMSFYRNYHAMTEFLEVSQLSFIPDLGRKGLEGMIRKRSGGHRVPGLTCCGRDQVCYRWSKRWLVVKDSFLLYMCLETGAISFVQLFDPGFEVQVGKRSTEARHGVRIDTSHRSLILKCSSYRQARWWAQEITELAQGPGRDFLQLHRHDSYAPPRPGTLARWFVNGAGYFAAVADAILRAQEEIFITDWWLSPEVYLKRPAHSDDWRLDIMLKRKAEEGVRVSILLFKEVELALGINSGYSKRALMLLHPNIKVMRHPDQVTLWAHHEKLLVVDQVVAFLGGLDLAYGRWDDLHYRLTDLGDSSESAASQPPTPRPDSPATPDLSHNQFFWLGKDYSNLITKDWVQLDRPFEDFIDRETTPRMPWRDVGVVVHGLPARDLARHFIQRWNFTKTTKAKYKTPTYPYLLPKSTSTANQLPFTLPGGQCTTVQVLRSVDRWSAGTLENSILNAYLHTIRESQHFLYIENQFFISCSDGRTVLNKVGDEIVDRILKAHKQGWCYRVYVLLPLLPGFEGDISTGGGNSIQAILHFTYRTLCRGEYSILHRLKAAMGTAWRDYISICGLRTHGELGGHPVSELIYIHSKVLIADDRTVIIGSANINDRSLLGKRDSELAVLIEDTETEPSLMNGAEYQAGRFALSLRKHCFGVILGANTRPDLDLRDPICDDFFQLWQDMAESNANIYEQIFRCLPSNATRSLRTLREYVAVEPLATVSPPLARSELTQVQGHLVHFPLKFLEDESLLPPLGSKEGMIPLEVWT
# Chain of Phospholipase D2 (Homo sapiens) (O14939 whole entry, looked up): as above
row,SMILES,remaining activity
1,C[C@@H](CN1CCC(n2nnc3cc(C(F)(F)F)ccc32)CC1)NC(=O)c1cnc2ccccc2c1,86.9%
2,Cc1cccc(NC(=O)NCCN2CCC(n3c(=O)[nH]c4ccccc43)CC2)c1,111%
3,O=C1c2ccccc2C(=O)N1CCCN1CCC(c2nc3ccccc3[nH]2)CC1,82.5%
4,O=C(NCCN1CCN(c2ccncc2)CC1)c1cc2ccccc2s1,90.5%
5,O=C(NCCN1CCC(n2c(=O)[nH]c3ccccc32)CC1)Nc1cccc(OC(F)(F)F)c1,111%
6,CC1(C)[C@H]2CC[C@]1(CS(=O)(=O)NCCN1CCC(n3c(=O)[nH]c4ccccc43)CC1)C(=O)C2,72.8%
7,O=C(NCCN1CCC(n2c(=O)[nH]c3ccccc32)CC1)c1cc([N+](=O)[O-])cc([N+](=O)[O-])c1,102%
8,Cc1ccc(C(=O)N[C@@H](C)CN2CCC(n3c(=O)[nH]c4cc(Br)ccc43)CC2)cc1,74%
9,O=C(NCCN1CCC(n2c(=O)[nH]c3ccc(F)cc32)CC1)c1ccc(Cl)c(Cl)c1,0% (active)
10,O=C(NCCN1CCC(n2c(=O)[nH]c3cc(I)ccc32)CC1)c1ccc(Cl)cc1,36.7% (active)
11,O=C(NCCN1CC=C(n2nnc3cc(C(F)(F)F)ccc32)CC1)c1cnc2ccccc2c1,114%
12,O=c1[nH]c2ccccc2n1C1CCN(CCNS(=O)(=O)c2ccc(OC(F)(F)F)cc2)CC1,81%
13,O=C(NCCN1CCC(n2c(=O)[nH]c3cc(Cl)ccc32)CC1)c1ccc(Cl)cc1,56.9%
14,C[C@@H](CN1CCC(n2c(=O)[nH]c3ccccc32)CC1)NC(=O)Cc1cccs1,99.6%
15,O=C(NCCN1CCN(c2ccncc2)CC1)c1ccccc1-c1ccccc1,83.2%
16,C[C@@H](CN1CCC(n2c(=O)[nH]c3ccccc32)CC1)NC(=O)CCc1ccc(F)cc1,48.9% (active)
17,CS(=O)(=O)N1CC2(CCN(CCNC(=O)c3ccc4ccccc4c3)CC2)c2ccccc21,84.2%
18,C[C@@H](CN1CCC(n2c(=O)[nH]c3cc(-c4ccc(C(F)(F)F)cc4)ccc32)CC1)NC(=O)[C@H]1C[C@@H]1c1ccccc1,70.9%
19,O=C1c2ccccc2C(=O)N1CCCN1CCC(n2c(=O)[nH]c3ccccc32)CC1,97.3%
20,C[C@@H](CN1CCC(n2c(=O)[nH]c3cc(-c4cccnc4)ccc32)CC1)NC(=O)[C@H]1C[C@@H]1c1ccccc1,72.1%

row,SMILES,remaining activity
1,NC1(CN2CCC(c3nc4ccccc4[nH]3)CC2)CCCC1 (tested in a mixture with another compound),105%
2,O=C(NCCN1CCC(n2c(=O)n(C(=O)c3ccc(Cl)cc3)c3ccccc32)CC1)c1ccc(Cl)cc1,64.5%
3,O=C(NCCN1CCC2(CCc3ccccc32)CC1)[C@H]1C[C@@H]1c1ccccc1,99.8%
4,O=C(NCCN1CCN(c2ccccn2)CC1)c1ccc(C(F)(F)F)cc1,117%
5,C[C@@H](CN1CCC2(CC1)CCN(C)C2=O)NC(=O)c1cnc2ccccc2c1,113%
6,C[C@@H](CN1CCC2(CC1)CN(S(C)(=O)=O)c1ccccc12)NC(=O)[C@H]1C[C@@H]1c1ccccc1,109%
7,O=C(NCCN1CCC2(CC1)CCN(c1ccccc1)C2=O)c1ccc2ccccc2c1,55%
8,O=C(NCCN1CCC(n2c(=O)[nH]c3ccccc32)CC1)Nc1ccccc1C(F)(F)F,114%
9,Nc1ccc(C(=O)NCCN2CCC(n3c(=O)[nH]c4ccccc43)CC2)cc1OC(F)(F)F,76.5%
10,O=C(NCCN1CCN(c2ncccn2)CC1)c1ccc(Cl)cc1,106%
11,O=C(NCCN1CCC(n2c(=O)[nH]c3ccccc32)CC1)C1CCCCCC1,104%
12,O=C(NCCN1CCC(C(=O)NCc2ccc(Cl)cc2)CC1)c1ccc2ccccc2c1,106%
13,CS(=O)(=O)N1CC2(CCN(CCNC(=O)c3cnc4ccccc4c3)CC2)c2ccccc21,83.7%
14,Cc1ccc(C(=O)NCCN2CCN(c3ccccn3)CC2)cc1,107%
15,O=c1[nH]c2ccccc2n1C1CCN(CCNS(=O)(=O)c2ccc(F)cc2)CC1,75.9%
16,O=C(NCCN1CCC(n2c(=O)[nH]c3ccccc32)CC1)c1cc2ccccc2c2c1ccc1ccccc12,76.6%
17,O=C(NCCN1CCC(n2c(=O)[nH]c3ccccc32)CC1)C1CCc2ccccc2C1 (stereo not given),103%
18,C[C@H](CN1CCC(n2nnc3ccccc32)CC1)NC(=O)c1ccc2ccccc2c1,48.2% (active)
19,C=CCCCCCCCCC(=O)NCCN1CCC(n2c(=O)[nH]c3ccccc32)CC1,65.3%
20,O=c1[nH]c2ccccc2n1C1CCN(CCNS(=O)(=O)c2cccc3cccnc23)CC1,112%

# From PubChem BioAssay AID602143 (Vanderbilt Specialized Chemistry Center, 2011)
